Results reported in PubChem BioAssay AID463173 (ICCB-Longwood Screening Facility, Harvard Medical School, 2010).
Out of some 52,000 compounds screened, about 4,300 (8.3%) were called active. Cut-off read from the data, not from the text of the source: active = survival mostly below about 52% (no sharp cut-off); inactive = mostly above about 56%. The full list was thinned out, with actives kept by preference.

System: DeltatarO mutant
Test: S. aureus survival, RN4220 and DeltatarO strains – OD600, teichoic acid synthesis inhibitors, primary screen (AID 463173)
Conditions: S. aureus RN4220 wild type/DeltatarO growth, OD600, 18 h, active compounds read low, screened at 18.75 µg/mL (by protocol)

Compound	survival
Cn1nnnc1SCCCNCc1ccc(-c2ccc(Br)cc2)o1	32% (active)
CCC(C)NC(=O)c1nn(-c2ccc(C)cc2)nc1CO (stereo unspecified)	94% (inactive)
CCn1ccc2cc(S(=O)(=O)N3CCC(C(=O)NCC(C)c4ccccc4)CC3)ccc21 (stereo unspecified)	94% (inactive)
COc1cc(OC)c(NC(=O)CCc2nc(C3=CCN(Cc4cccc(Cl)c4)CC3)no2)cc1Cl	75% (inactive)
CC(Sc1nnc2c(n1)[nH]c1ccccc12)C(=O)NC1CC1 (stereo unspecified)	60% (inactive)
CC1CCc2nc(NC(=O)Cc3ccc(Cl)cc3)sc2C1 (stereo unspecified)	46% (active)
COC(=O)c1cc2sc(C)cc2n1Cc1ccccc1	95% (inactive)
CCOC(=O)c1c(-c2ccccc2)csc1NC(=O)c1cc(-c2ccc(C)c(F)c2)on1	52% (active)
CC1CCN(C(=O)c2c(NC(=O)c3ccccc3F)sc3c2CCC(C(C)(C)C)C3)CC1 (stereo unspecified)	-4% (active)
CC(Sc1oc(-c2cccs2)nc1S(=O)(=O)c1ccccc1)c1ccccc1 (stereo unspecified)	44% (active)
COC(=O)CSc1nc2cc3c(cc2cc1C#N)OCO3	97% (inactive)
CN(Cc1ccccc1)c1ncnc2c1nnn2C	72% (inactive)
CN(C)CCNC(=O)c1ccc(-n2c(-c3ccccc3)cc3c2CCCC3)cc1	33% (active)
COc1ccc(-c2nc3scc(CCNS(=O)(=O)c4c(C)cc(C)cc4C)n3n2)cc1OC	85% (inactive)
COc1ccc(-c2csc(-c3c(N)c(C(=O)c4ccccc4)n4ccccc34)n2)cc1	77% (inactive)
CCOc1ccc(-n2cc(-c3ccccc3)c3c(N4CCC(C)CC4)ncnc32)cc1	90% (inactive)

Compound	survival
O=C(CCC1N=C2c3ccccc3N=C(SCC(=O)Nc3ccc(F)cc3)N2C1=O)NCc1cccs1 (stereo unspecified)	87% (inactive)
CCN(CC)N=Nc1ccc(S(=O)(=O)Nc2nc(C)cc(C)n2)cc1	100% (inactive)
O=C(CSc1oc(-c2ccco2)nc1S(=O)(=O)c1ccc(Cl)cc1)c1ccc(Cl)cc1	80% (inactive)
CCc1ccc(C2C(C(=O)Nc3ccccc3OC)=C(C)Nc3nc(SCc4ccccc4)nn32)cc1 (stereo unspecified)	76% (inactive)
COc1cc(NC(=O)CN2CCN(CC(=O)Nc3ccc(F)cc3)CC2)cc(OC)c1	70% (inactive)
CCc1ccccc1N(C)C(=O)c1cc2c(Cl)nc3ccc(C)cc3c2s1	-4% (active)
COc1ccc(N2CCN(C(=O)COCc3cc(-c4ccc5c(c4)OCO5)on3)CC2)cc1	92% (inactive)
O=C(Cn1c(C(=O)N2CCOCC2)cc2sccc21)c1ccccc1	99% (inactive)
CCCCN(CCCNC(=O)CN1N=C(c2ccccc2)CCC1=O)c1ccccc1	88% (inactive)
Cc1ccccc1Nc1c(-c2c[nH]c3ccccc23)nc2cccc(C)n12	144% (inactive)
CC(C)CNC(=O)Cc1ccccc1	65% (inactive)
CCOc1ccc(NC(=O)CCc2c(C)nc3nc(-c4cc(OC)cc(OC)c4)nn3c2C)cc1	78% (inactive)
COc1ccc(CCn2c(=O)c3cccnc3n(CC(=O)Nc3c(C)cccc3C)c2=O)cc1OC	90% (inactive)
O=C1CN(C(=O)c2ccc(S(=O)(=O)N3CCCCC3)cc2)C(c2ccc(F)cc2)c2cc(Cl)ccc2N1 (stereo unspecified)	62% (inactive)
O=C(CCC(=O)N1CC2CCCN2c2ccccc21)NCc1ccccc1F (stereo unspecified)	131% (inactive)
